Growth inhibition data for ten molecules are collected here from PubChem BioAssay (NCI).

Molecules are shown by their SMILES. The panel holds about 79,000 compounds, 15% with a hit somewhere; the sample as a whole holds those more often. Values without a mark were called inactive. Active and inactive are the calls of the source. No stated cut-off is given here; in the data, active means growth inhibition above about 70%; inactive means the rest.

Assay [1] is described as follows: NCI Yeast Anticancer Drug Screen. Data for the rad50 strain (AID 155).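 Further: 0% = growth of vehicle-only cultures of the same strain.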 As to conditions: S. cerevisiae rad50 strain growth inhibition, hits give high values. In outline: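 Inhibition values express reduced yeast growth in compound-treated cultures relative to vehicle-treated controls.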
The nature of assay [2]: NCI Yeast Anticancer Drug Screen. Data for the mec2-1 strain (AID 157). Conditions: S. cerevisiae mec2-1 strain, hits give high values. In outline:
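Growth inhibition is read against vehicle-treated controls after compound exposure of the mec2-1 yeast strain, which is defective in DNA damage repair or cell cycle control.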

Assay [3] in a line: NCI Yeast Anticancer Drug Screen. Data for the sgs1 mgt1 strain (AID 161).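 Further: 0% = growth of cultures given vehicle only.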 Conditions: S. cerevisiae sgs1 mgt1 strain, hits give high values. In a few lines:
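Yeast cells carrying a defined DNA-repair defect were exposed to test compounds. Growth inhibition was measured relative to vehicle-treated controls.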

Assay [4] is described as follows: NCI Yeast Anticancer Drug Screen. Data for the cln2 rad14 strain (AID 165).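 Further: 0% = growth equal to vehicle treated cultures.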 Conditions: S. cerevisiae cln2 rad14 strain, hits give high values. In outline: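 Growth inhibition, relative to vehicle-treated controls, is the read-out. The test organism is a yeast strain with defined genetic alterations, cln2 rad14.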
Assay [5] in a line: NCI Yeast Anticancer Drug Screen. Data for the bub3 strain (AID 167). Conditions: S. cerevisiae bub3 mutant strain, hits give high values. In outline:
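Steps: expose the mutant yeast strain to compound; grow alongside vehicle-treated cultures; measure growth; express inhibition against the vehicle cultures.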

Assay [6] can be described thus: NCI Yeast Anticancer Drug Screen. Data for the mlh1 rad18 strain (AID 175). As to conditions: S. cerevisiae mlh1 rad18 strain growth inhibition, hits give high values. In a few lines: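 Cells of a genetically altered yeast strain, deficient in DNA damage repair, were treated with compound. Their growth was then compared with that of vehicle-treated cultures to give inhibition.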

[7] abbreviates: at 5.0 µM (retest, dose inferred, filed as 0.5).
The mark [8] stands for this setting: at 50.0 µM (retest, dose inferred, filed as 5.0).

As for `CCCCC(CSC#N)SC#N` (stereo not given), the growth inhibition in assay [1] (setting [7]) was 14%; in assay [1] (setting [8]), 98% (active); in assay [1] (at 50.0 µM), 99% (active); in assay [2] (setting [7]), 14%; in assay [2] (setting [8]), 98% (active); in assay [2] (at 50.0 µM) it was 98.3% (active). In addition, the growth inhibition is 12% in assay [3] (setting [7]); 97% (active) in assay [3] (setting [8]); 97.2% (active) in assay [3] (at 50.0 µM); 3% in assay [4] (setting [7]); 95% (active) in assay [4] (setting [8]); 97.2% (active) in assay [4] (at 50.0 µM). The growth inhibition is 16% in assay [5] (setting [7]); 97% (active) in assay [5] (setting [8]); 98% (active) in assay [5] (at 50.0 µM); 24% in assay [6] (setting [7]); 98% (active) in assay [6] (setting [8]); 98.3% (active) in assay [6] (at 50.0 µM).
For the molecule `CCOC(=O)/C(C#N)=C\c1cccc2ccccc12`, the growth inhibition was 13% in assay [1] (setting [7]); 57% in assay [1] (setting [8]); 84% (active) in assay [1] (at 50.0 µM); 1% in assay [2] (setting [7]); 91% (active) in assay [2] (setting [8]); 92.3% (active) in assay [2] (at 50.0 µM). Moreover, the growth inhibition is 5% in assay [3] (setting [7]); 75% (active) in assay [3] (setting [8]); 91.8% (active) in assay [3] (at 50.0 µM); -17% in assay [4] (setting [7]); 27% in assay [4] (setting [8]); -12.4% in assay [4] (at 50.0 µM). Moreover, the growth inhibition is -4% in assay [5] (setting [7]); 40% in assay [5] (setting [8]); 96.2% (active) in assay [5] (at 50.0 µM); -2% in assay [6] (setting [7]); 94% (active) in assay [6] (setting [8]); 95.7% (active) in assay [6] (at 50.0 µM).
`Cc1cc(O)c(/C=N/C(=S)Nc2ccc(S(N)(=O)=O)cc2)c(=O)o1`: the growth inhibition in assay [1] (setting [7]) was 17%; in assay [1] (setting [8]), 42%; in assay [1] (at 50.0 µM) it was -24.4%; in assay [2] (setting [7]), 13%; in assay [2] (setting [8]), 32%; in assay [2] (at 50.0 µM), 4.9%. In addition, the growth inhibition in assay [3] (setting [7]) was 19%; in assay [3] (setting [8]), 57%; in assay [3] (at 50.0 µM) it was -10.2%; in assay [4] (setting [7]) it was 8%; in assay [4] (setting [8]), 39%; in assay [4] (at 50.0 µM) it was -6.55%. Moreover, the growth inhibition in assay [5] (setting [7]) is 31%; in assay [5] (setting [8]) it was 56%; in assay [5] (at 50.0 µM) it was 1.45%; in assay [6] (setting [7]) it was 9%; in assay [6] (setting [8]), 44%; in assay [6] (at 50.0 µM) it was -33.1%.
Take `CC1CCC(C(C)(C)c2ccc(O)cc2)CC1` (stereo not given): the growth inhibition is 0% in assay [1] (setting [7]); 97% (active) in assay [1] (setting [8]); 97.7% (active) in assay [1] (at 50.0 µM); -1% in assay [2] (setting [7]); 98% (active) in assay [2] (setting [8]); 98.2% (active) in assay [2] (at 50.0 µM). The growth inhibition was 3% in assay [3] (setting [7]); 98% (active) in assay [3] (setting [8]); 98.8% (active) in assay [3] (at 50.0 µM); -6% in assay [4] (setting [7]); 96% (active) in assay [4] (setting [8]); 97.6% (active) in assay [4] (at 50.0 µM). Moreover, the growth inhibition was -4% in assay [5] (setting [7]); 97% (active) in assay [5] (setting [8]); 98.3% (active) in assay [5] (at 50.0 µM); -6% in assay [6] (setting [7]); 98% (active) in assay [6] (setting [8]); 98.3% (active) in assay [6] (at 50.0 µM).
Turning to `O=S(=O)(c1ccccc1)n1cc(C[P+](c2ccccc2)(c2ccccc2)c2ccccc2)c2ccccc21`, the growth inhibition in assay [1] (setting [7]) is 21%; in assay [1] (setting [8]), 99% (active); in assay [1] (at 50.0 µM), 99.3% (active); in assay [2] (setting [7]) it was -1%; in assay [2] (setting [8]) it was 99% (active); in assay [2] (at 50.0 µM) it was 99.5% (active). Also, the growth inhibition in assay [3] (setting [7]) is 20%; in assay [3] (setting [8]), 98% (active); in assay [3] (at 50.0 µM), 99.5% (active); in assay [4] (setting [7]), 8%; in assay [4] (setting [8]), 99% (active); in assay [4] (at 50.0 µM), 98.1% (active). Also, the growth inhibition in assay [5] (setting [7]) is 10%; in assay [5] (setting [8]), 99% (active); in assay [5] (at 50.0 µM), 99.4% (active); in assay [6] (setting [7]), 27%; in assay [6] (setting [8]) it was 99% (active); in assay [6] (at 50.0 µM) it was 99.3% (active).
For the molecule `CSc1ncnc2nn(C3OC(COC(=O)c4ccccc4)C(OC(=O)c4ccccc4)C3OC(=O)c3ccccc3)nc12` (stereo not given), the growth inhibition is -16% in assay [1] (setting [7]); -1% in assay [1] (setting [8]); -14.8% in assay [1] (at 50.0 µM); -1% in assay [2] (setting [7]); -6% in assay [2] (setting [8]); 17.9% in assay [2] (at 50.0 µM). The growth inhibition in assay [3] (setting [7]) is -6%; in assay [3] (setting [8]) it was 1%; in assay [3] (at 50.0 µM) it was -13.6%; in assay [4] (setting [7]), -1%; in assay [4] (setting [8]), -9%; in assay [4] (at 50.0 µM), 40.3%. The growth inhibition in assay [5] (setting [7]) was -3%; in assay [5] (setting [8]), 3%; in assay [5] (at 50.0 µM), -11.2%; in assay [6] (setting [7]), -5%; in assay [6] (setting [8]) it was -3%; in assay [6] (at 50.0 µM), 15.2%.
Regarding `CCCCCCOC(=O)CCC(=O)OCCCCCC`, the growth inhibition in assay [1] (setting [7]) was -7%; in assay [1] (setting [8]), -20%; in assay [1] (at 50.0 µM) it was -2.7%; in assay [2] (setting [7]) it was -3%; in assay [2] (setting [8]) it was -20%; in assay [2] (at 50.0 µM) it was 17.9%. For the same molecule, the growth inhibition in assay [3] (setting [7]) was -1%; in assay [3] (setting [8]) it was 15%; in assay [3] (at 50.0 µM), 23.5%; in assay [4] (setting [7]) it was 32%; in assay [4] (setting [8]) it was 23%; in assay [4] (at 50.0 µM), 41.1%. Further, the growth inhibition in assay [5] (setting [7]) was 16%; in assay [5] (setting [8]) it was 43%; in assay [5] (at 50.0 µM), 63.8%; in assay [6] (setting [7]), -15%; in assay [6] (setting [8]), -9%; in assay [6] (at 50.0 µM), 24.1%.
Regarding `CC(C)(C)c1cc2c(c(C(C)(C)C)c1O)CC(=O)O2`, the growth inhibition in assay [1] (setting [7]) was -6%; in assay [1] (setting [8]), 74% (active); in assay [1] (at 50.0 µM), 27.7%; in assay [2] (setting [7]), -18%; in assay [2] (setting [8]), 85% (active); in assay [2] (at 50.0 µM), 45.5%. Also, the growth inhibition in assay [3] (setting [7]) was -37%; in assay [3] (setting [8]), 77% (active); in assay [3] (at 50.0 µM) it was 57.8%; in assay [4] (setting [7]), 23%; in assay [4] (setting [8]) it was 64%; in assay [4] (at 50.0 µM), 53.8%. For the same molecule, the growth inhibition in assay [5] (setting [7]) is -32%; in assay [5] (setting [8]) it was 97% (active); in assay [5] (at 50.0 µM), 72.5% (active); in assay [6] (setting [7]) it was -3%; in assay [6] (setting [8]) it was 84% (active); in assay [6] (at 50.0 µM) it was 73.9% (active).
In the case of `Cc1ccccc1C(O)(c1ccccc1C)C1(O)CCN(C)CC1`, the growth inhibition in assay [1] (setting [7]) was 0%; in assay [1] (setting [8]) it was -3%; in assay [1] (at 50.0 µM), 86.2% (active); in assay [2] (setting [7]), -4%; in assay [2] (setting [8]), 0%; in assay [2] (at 50.0 µM), 96.7% (active). The growth inhibition was 2% in assay [3] (setting [7]); -10% in assay [3] (setting [8]); 96.2% (active) in assay [3] (at 50.0 µM); -7% in assay [4] (setting [7]); -11% in assay [4] (setting [8]); 91.8% (active) in assay [4] (at 50.0 µM). In addition, the growth inhibition in assay [5] (setting [7]) is -4%; in assay [5] (setting [8]) it was -11%; in assay [5] (at 50.0 µM), 96.2% (active); in assay [6] (setting [7]), 13%; in assay [6] (setting [8]) it was -2%; in assay [6] (at 50.0 µM), 98.7% (active).
Turning to `Cn1c2c(c3ccccc31)CCN(CCCN1CCN(c3cccc(Cl)c3)CC1)C2=O`, the growth inhibition in assay [1] (setting [7]) is 32%; in assay [1] (setting [8]), 32%; in assay [1] (at 50.0 µM), 79.2% (active); in assay [2] (setting [7]), 7%; in assay [2] (setting [8]) it was 7%; in assay [2] (at 50.0 µM), 54.1%. Also, the growth inhibition in assay [3] (setting [7]) is 22%; in assay [3] (setting [8]), 22%; in assay [3] (at 50.0 µM), 78.7% (active); in assay [4] (setting [7]), 11%; in assay [4] (setting [8]) it was 11%; in assay [4] (at 50.0 µM), 73.8% (active). For the same molecule, the growth inhibition in assay [5] (setting [7]) is 2%; in assay [5] (setting [8]), 2%; in assay [5] (at 50.0 µM), 80% (active); in assay [6] (setting [7]) it was 25%; in assay [6] (setting [8]) it was 25%; in assay [6] (at 50.0 µM), 71% (active).
